# Test results: article PMC5540273 (PLoS ONE, 2017)
# What was measured:
# Settings in all cases: concentration: 1 μM, replicates: in singlicate; n = 1
# TESK1 = tested on: TESK1
# TGFBR1 = tested on: TGFBR1
# TGFBR2 = tested on: TGFBR2
# TIE1 = tested on: TIE1
# TIE2 = tested on: T1, TIE2
# T1 construct: gene TEK
# TLK1 = tested on: TLK1
# TLK2 = tested on: TLK2
# TNIK = tested on: TNIK
# TNK1 = tested on: TNK1
# TNK2 = tested on: TNK2
# TNNI3K = tested on: TNNI3K
# TRKA = tested on: T2, TRKA
# T2 construct: gene NTRK1
# TRKB = tested on: TRKB
# TRKC = tested on: T3, TRKC
# T3 construct: gene NTRK3
# TRPM6 = tested on: TRPM6
# TSSK1B = tested on: TSSK1B
# TSSK3 = tested on: TSSK3
# TTK = tested on: TTK
# TXK = tested on: TXK
# [1] = tested on: TYK2(JH1domain-catalytic)
# 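Note: KINOMEscan kinase panel screen.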
SMILES,%Inh (TESK1),%Inh (TGFBR1),%Inh (TGFBR2),%Inh (TIE1),%Inh (TIE2),%Inh (TLK1),%Inh (TLK2),%Inh (TNIK),%Inh (TNK1),%Inh (TNK2),%Inh (TNNI3K),%Inh (TRKA),%Inh (TRKB),%Inh (TRKC),%Inh (TRPM6),%Inh (TSSK1B),%Inh (TSSK3),%Inh (TTK),%Inh (TXK),%Inh [1]
CSc1cccc2c(-c3ccncn3)c(-c3ccc(F)cc3)nn12 [GW514786],31%,28%,24%,6%,0%,0%,0%,0%,8%,6%,6%,16%,0%,0%,17%,0%,22%,8%,0%,0%
COc1cc(Nc2nccc(-c3c(-c4cccc(NC(=O)c5c(F)cccc5F)c4)nn4ccccc34)n2)cc(OC)c1OC [GSK323521],36%,0%,17%,67%,46%,6%,0%,0%,0%,1%,3%,78%,35%,40%,16%,0%,20%,10%,0%,0%
c1ccc(Oc2ccc(Nc3ccnc4cc(-c5ccc(CNCCN6CCOCC6)o5)ccc34)cc2)nc1 [GW567145],3%,0%,0%,0%,0%,0%,0%,30%,27%,37%,0%,100%,53%,42%,14%,0%,2%,7%,1%,0%
O=C(Nc1cccc(Oc2ccc3nc(NC(=O)C4CC4)cn3n2)c1)c1ccccc1C(F)(F)F,17%,9%,0%,16%,14%,0%,3%,9%,55%,4%,4%,0%,0%,0%,0%,7%,0%,26%,17%,5%
CCn1c(-c2nonc2N)nc2c(C#CC(C)(C)O)ncc(OCCCCN)c21.O=C(O)C(F)(F)F.O=C(O)C(F)(F)F [GSK507274],57%,0%,0%,5%,44%,0%,0%,0%,0%,11%,9%,0%,19%,1%,0%,80%,99.5%,21%,49%,33%
O=C(Nc1cccc(-c2nn3ncccc3c2-c2ccnc(Nc3ccccc3)n2)c1)c1c(F)cccc1F [GSK198271],24%,0%,0%,45%,25%,22%,0%,32%,97.4%,51%,36%,0%,0%,0%,55%,0%,18%,7%,84%,7%
O=C(Nc1ccccc1F)NC1CCN(c2ccnc(Nc3ccc(F)cc3)n2)CC1 [GSK1379800],17%,36%,0%,6%,7%,0%,0%,0%,0%,15%,0%,0%,0%,6%,0%,1%,22%,0%,46%,28%
